In PubChem BioAssay AID602350 (Broad Institute, 2012) one finds outcome data, which are given here for 39 compounds.

Potency and affinity values are given separately. Active and inactive are the calls of the source.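 Rule for the calls: active = absorbance falls by 30% or more versus neutral controls, with a potency fitted within twice the top valid dose; inconclusive = no clear call, values can overlap the other calls; inactive = change opposite to expected direction, plus the rest.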

In this assay the target is Protein disulfide-isomerase (Homo sapiens) (UniProt P07237). The experiment in a line: PDI inhibitors, insulin aggregation turbidity, dose response, biochemical, absorbance, cherry-picked samples (AID 602350). The note with it: recombinant PDI insulin aggregation, absorbance 650 nm, 90 min; series mostly up to 19.5 µM.
Protein disulfide-isomerase (Homo sapiens), sequence (P07237 whole entry, looked up): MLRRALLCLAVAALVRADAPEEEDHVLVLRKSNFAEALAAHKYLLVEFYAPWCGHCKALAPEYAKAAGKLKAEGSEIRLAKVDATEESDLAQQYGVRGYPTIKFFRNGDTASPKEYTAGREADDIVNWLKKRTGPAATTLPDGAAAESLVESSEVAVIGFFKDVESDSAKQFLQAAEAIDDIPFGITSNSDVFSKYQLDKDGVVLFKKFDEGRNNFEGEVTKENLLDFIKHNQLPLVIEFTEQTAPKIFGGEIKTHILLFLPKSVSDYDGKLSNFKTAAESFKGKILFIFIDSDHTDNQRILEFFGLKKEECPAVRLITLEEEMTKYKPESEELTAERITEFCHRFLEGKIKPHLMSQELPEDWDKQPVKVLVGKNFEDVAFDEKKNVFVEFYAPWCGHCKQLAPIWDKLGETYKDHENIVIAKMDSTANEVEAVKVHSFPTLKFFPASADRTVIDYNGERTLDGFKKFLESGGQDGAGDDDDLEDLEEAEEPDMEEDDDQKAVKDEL
Turning to `CN(C)C(=O)CSc1nnc([C@H](Cc2ccccc2)NC(=O)OC(C)(C)C)o1`, the result was inactive.

As to `CC1(C(=O)NS(=O)(=O)c2ccccc2Cl)CCN1C(=O)c1ccccc1CCc1ccccc1` (centres undefined), the result was inactive.

In the case of `O=C(O)c1ccccc1Cc1ccc(F)c2ccccc12`, the outcome was inactive.

On to `O=C(c1ccc(NS(=O)(=O)c2ccccc2)cc1)N1CCOCC1`, for which the result was inactive.

In the case of `CC(=O)OCC(=O)NCc1ccc2c(c1)OCO2`, the outcome was inactive.

In the case of `CCOC(=O)CN(c1ccccc1)S(=O)(=O)c1ccc(F)cc1`, the result was inactive.

In the case of `CC(=O)c1ccc(NC(=O)c2cc(Cl)nc3ccccc23)cc1`, the result was inactive.

With `Cc1noc(C)c1S(=O)(=O)Nc1ccc2c(c1)CC(=O)N([C@H](C)CO)C[C@@H](C)[C@H](CN(C)S(=O)(=O)c1ccc(F)cc1)O2`, the outcome was inactive.

In the case of `Cc1cc(=O)c(C(=O)Nc2cccc(C(=O)NC3CC3)c2)nn1-c1ccccc1`, the outcome was inactive.

Regarding `C=CCNc1ncnc2c1ncn2[C@H]1CN(Cc2cccc3ccccc23)C[C@@H](CO)O1`, the result was inactive.

Turning to `O=C(CN1C(=O)NC2(CCCC2)C1=O)Nc1ccc(C(F)(F)F)cc1`, the outcome was inactive.

Regarding `CC[C@]12c3[nH]c4cc(-c5ccco5)ccc4c3CCN1C(=O)[C@@H](CC(=O)NCc1ccco1)C[C@@H]2C(=O)N1CCN(C(=O)c2ccco2)CC1`, the outcome was inactive.

As for `O=C(CN(CCc1ccccc1)C(=O)CNS(=O)(=O)c1ccccc1)NCC1CCCO1` (centres undefined), the result was inactive.

As for `O=C1/C(=C\c2ccc(O)cc2)CCC1CNc1ccc(Cl)cc1` (centres undefined), the outcome was inactive.

In the case of `O=C(NCCN1CCOCC1)c1cccnc1SCc1ccccc1Cl`, the result was inactive.

As to `COc1cc(CCC(=O)OCC(=O)Nc2cc(S(=O)(=O)N3CCOCC3)ccc2Cl)cc(OC)c1OC`, the outcome was inactive.

`O=C1CN(c2nc3ccccc3n3cnnc23)CC(=O)N1CCc1ccccc1`: the outcome was inactive.

`C=CC[C@H](CC(=O)N(CCO)Cc1ccccc1)C(=O)N[C@H](COC(=O)[C@@H](CC=C)Cc1ccc(F)cc1)Cc1c[nH]c2ccccc12`: the result was inactive.

As for `O=c1cc(CN2CCN(S(=O)(=O)/C=C/c3ccccc3)CC2)c2ccc(O)cc2o1`, the result was inactive.

In the case of `Cc1cc(NC(=O)CSc2[nH]c(=O)cc(C(F)(F)F)c2C#N)no1`, the outcome was inactive.

On to `Cc1ccc(C)c(N2CCN(S(=O)(=O)c3ccc4c(c3)OCCO4)CC2)c1`, for which the result was inactive.

As to `CN1CCN(Cc2nc3ccccc3c(=O)n2Cc2nc(-c3ccc4ccccc4c3)cs2)CC1`, the outcome was inactive.

As for `CCCCn1c(N)c(N(CC(C)C)C(=O)c2cc(-c3ccncc3)nc3ccccc23)c(=O)[nH]c1=O`, the result was inactive.

In the case of `CCCCn1c(SCC(=O)NC2CCS(=O)(=O)C2)nc2ccccc2c1=O` (centres undefined), the result was inactive.

In the case of `O=C(NCc1cccs1)C1CC(c2ccc(F)cc2)=NO1` (centres undefined), the result was inactive.

Turning to `O=C(NC1CCCCC1)C1CCN(S(=O)(=O)c2cccs2)CC1`, the outcome was inactive.

In the case of `CCOc1ccc(CCN2C(=O)C(=O)N([C@@H](CC(C)C)CN3CCC[C@@H]3CN3C(=O)C(=O)NC[C@@H]3Cc3ccccc3)C[C@@H]2Cc2ccc(O)cc2)cc1`, the result was inactive.

For the compound `C[C@H]1CN([C@@H](C)CO)C(=O)Cc2cc(NC(=O)Nc3ccccc3)ccc2O[C@H]1CN(C)Cc1ccccc1`, the result was inactive.

Consider `C=CCn1c(C(CCCC)CC(O)COCC(C)C)n[nH]c1=S` (centres undefined), for which the result was inactive.

Turning to `CCn1c(SCC(=O)NC2CC2)nnc1-c1ccccc1`, the outcome was inactive.

With `CCCc1cc(=O)[nH]c(SCCOc2ccc(OCC)cc2)n1`, the result was inactive.

Regarding `O=C(CCc1ccc(O)cc1)NN=Cc1cc(Br)ccc1O`, the outcome was inactive.

Take `Cc1ccc(S(=O)(=O)N2CCC(C(=O)Nc3ccc(S(=O)(=O)N4CCCC4)cc3)CC2)cc1`: the outcome was inactive.

As to `COc1cc(C2C(C#N)=C(N)Oc3cc(O)ccc32)cc(OC)c1OC` (centres undefined), the outcome was inactive.

In the case of `CC(=O)c1ccc(OCc2cc(C(=O)N3CCCCC3c3cccnc3)no2)cc1` (centres undefined), the result was inactive.

With `Nc1ccc(C(=O)NN2C(=O)[C@H](Cl)C2c2ccc(Cl)cc2)cc1` (some centres undefined), the outcome was inactive.

For `NC(=O)c1ccc(NC(=O)COC(=O)c2ccc(Br)c(S(=O)(=O)N3CCOCC3)c2)cc1`, the outcome was inactive.

As for `O=C(CCc1nc(-c2ccccc2F)no1)Nc1ccc(Oc2ccccc2)cc1`, the result was inactive.

Take `CCOC(=O)C1=C(c2ccccc2)N=c2s/c(=C\c3cccc(O)c3)c(=O)n2C1c1cccs1` (centres undefined): the result was inactive.
